Values joined by “and” are separate entries in the source; they are usually repeats but may differ in a detail not shown here. Equal values may be shown once. Inconclusive results are not listed. Some compounds were tested as several samples or in several runs, with calls that do not always agree. Active and inactive are the calls of the source. Rule for the calls, unless noted: active = hit-call score of the fitted dose curve at least 0.9, where 1 is the maximum; inactive = score below 0.9.
How the values were obtained:
[1] = read-out: Interleukin-1 alpha (IL1a), IL1A (gene 3552); experiment: BSK_LPS_IL1a: BioMAP Diversity Plus: LPS Assay for Interleukin-1 alpha (IL1a) Biomarker Activity (AID 2283080); conditions: primary human HUVEC with PBMC; actives raise or lower the signal
Method in brief: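 Human umbilical vein endothelial cells co-cultured with peripheral blood mononuclear cells were LPS-stimulated and exposed to test chemicals for 24 h. IL-1 alpha was quantified by ELISA, with bidirectional curve fitting against DMSO as the negative control and baseline.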

[2] = read-out: Monocyte Chemoattractant Protein-1 (MCP1), CCL2 (gene 6347); experiment: BSK_LPS_MCP1: BioMAP Diversity Plus: LPS Assay for Monocyte Chemoattractant Protein-1 (MCP1) Biomarker Activity (AID 2283081); conditions: primary human HUVEC with PBMC; actives raise or lower the signal;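 for AC50: secreted MCP-1 protein quantified by ELISA in culture supernatant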
Method in brief: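 HUVEC plus PBMC co-culture (human primary cells, LPS system) exposed to test chemical for 24 h; MCP-1 measured by ELISA. Bidirectional curve fitting against DMSO baseline; parallel SRB total-protein staining flags overt cytotoxicity.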

[3] = BSK_LPS_PGE2: BioMAP Diversity Plus: LPS Assay for Prostaglandin E2 (PGE2) Biomarker Activity (AID 2283082); conditions: primary human HUVEC with PBMC; actives raise or lower the signal;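 for AC50: secreted prostaglandin E2 measured by ELISA in LPS-stimulated co-culture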
Method in brief: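 HUVEC plus PBMC co-culture stimulated with LPS; secreted PGE2 quantified by ELISA 24 h after chemical dosing. Activity fitted bidirectionally against DMSO as negative control and baseline; parallel SRB total-protein staining served as cytotoxicity check.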

[4] = read-out: Macrophage colony-stimulating factor (MCSF), CSF1 (gene 1435); experiment: BSK_LPS_MCSF: BioMAP Diversity Plus: LPS Assay for Macrophage colony-stimulating factor (MCSF) Biomarker Activity (AID 2283083); conditions: primary human HUVEC with PBMC; actives raise or lower the signal
Method in brief: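 Human umbilical vein endothelial cells co-cultured with peripheral blood mononuclear cells were exposed to compound for 24 h. M-CSF levels were measured by ELISA, and bidirectional curve fitting used DMSO as the negative control and baseline.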

[5] = read-out: Tissue Factor, F3 (gene 2152); experiment: BSK_LPS_TissueFactor: BioMAP Diversity Plus: LPS Assay for Tissue Factor Biomarker Activity (AID 2283084); conditions: primary human HUVEC with PBMC; actives raise or lower the signal
Method in brief: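 Human umbilical vein endothelial cells co-cultured with peripheral blood mononuclear cells were dosed and stimulated with LPS. Cell-surface CD142 was quantified by ELISA at 24 h. Activity was fitted bidirectionally against DMSO baseline.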

[6] = read-out: Tumor necrosis factor (Homo sapiens) (UniProt P01375); experiment: BSK_LPS_TNFa: BioMAP Diversity Plus: LPS Assay for Tumour Necrosis Factor alpha (TNFa) Biomarker Activity (AID 2283085); conditions: primary human HUVEC with PBMC; actives raise or lower the signal
Method in brief: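 Human umbilical vein endothelial cells co-cultured with PBMC were exposed to test chemical and TNFa measured by ELISA 24 h after dosing. Bidirectional curve fitting was done relative to DMSO as negative control and baseline.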

[7] = read-out: Vascular cell adhesion molecule 1 (VCAM1), VCAM1 (gene 7412); experiment: BSK_LPS_VCAM1: BioMAP Diversity Plus: LPS Assay for Vascular cell adhesion molecule 1 (VCAM1) Biomarker Activity (AID 2283086); conditions: primary human HUVEC with PBMC; actives raise or lower the signal
Method in brief: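 Human umbilical vein endothelial cells co-cultured with peripheral blood mononuclear cells under LPS stimulation were exposed to test chemical for 24 h. VCAM-1 levels were then measured by ELISA, with bidirectional curve fitting relative to DMSO as negative control and baseline.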

CD38, CD38 (gene 952) = experiment: BSK_SAg_CD38: BioMAP Diversity Plus: SAg Assay for CD38 Biomarker Activity (AID 2283087); conditions: primary human HUVEC with PBMC; actives raise or lower the signal
Method in brief: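 Fluorescence ELISA of cell-surface CD38 served as the read-out, with either increase or decrease fitted against DMSO controls. Cells were a human umbilical vein endothelium plus PBMC co-culture under SEB/TSST-1 stimulation, measured 24 h after dosing.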

CD40, CD40 (gene 958) = experiment: BSK_SAg_CD40: BioMAP Diversity Plus: SAg Assay for CD40 Biomarker Activity (AID 2283088); conditions: primary human HUVEC with PBMC; actives raise or lower the signal
Method in brief: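 Human umbilical vein endothelial cells co-cultured with PBMC; CD40 levels measured by ELISA with fluorescence read-out 24 h after chemical dosing. Gain or loss of signal fitted bidirectionally against DMSO baseline.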

CD69, CD69 (gene 969) = experiment: BSK_SAg_CD69: BioMAP Diversity Plus: SAg Assay for CD69 Biomarker Activity (AID 2283089); conditions: primary human HUVEC with PBMC; actives raise or lower the signal;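 for AC50: cell surface CD69 protein quantified by ELISA with fluorescence detection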
Method in brief: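 Primary human vascular co-culture (umbilical vein endothelium with peripheral blood mononuclear cells) exposed to test chemical for 24 h. CD69 levels quantified by fluorescence ELISA; DMSO served as negative control for bidirectional fitting.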

[8] = read-out: Monocyte Chemoattractant Protein-1 (MCP1), CCL2 (gene 6347); experiment: BSK_SAg_MCP1: BioMAP Diversity Plus: SAg Assay for Monocyte Chemoattractant Protein-1 (MCP1) Biomarker Activity (AID 2283090); conditions: primary human HUVEC with PBMC; actives raise or lower the signal
Method in brief: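 MCP-1 levels in the endothelial–PBMC SAg co-culture were quantified by ELISA at 24 h post-dosing; both increases and decreases versus DMSO scored. Cytotoxicity monitored by SRB total protein in parallel cultures.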

[9] = read-out: E-selectin (Homo sapiens) (UniProt P16581); experiment: BSK_SAg_Eselectin: BioMAP Diversity Plus: SAg Assay for Eselectin Biomarker Activity (AID 2283091); conditions: primary human HUVEC with PBMC; actives raise or lower the signal
Method in brief: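 HUVEC co-cultured with PBMC, compound dosed then read at 24 h; E-selectin measured by ELISA. Activity fitted bidirectionally against DMSO as negative control and baseline.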

[10] = read-out: Monokine induced gamma interferon (MIG), CXCL9 (gene 4283); experiment: BSK_SAg_MIG: BioMAP Diversity Plus: SAg Assay for Monokine induced gamma interferon (MIG) Biomarker Activity (AID 2283092); conditions: primary human HUVEC with PBMC; actives raise or lower the signal
Method in brief: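 Endothelial cells and PBMC were co-cultured, exposed to test chemicals, and sampled 24 h later. MIG was measured by ELISA, and responses were fitted in both directions relative to DMSO.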

[11] = BSK_SAg_PBMCCytotoxicity: PBMC Cytotoxicity Assessment in the BioMAP Diversity Plus: SAg Assay (AID 2283093); conditions: primary human HUVEC with PBMC;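 note: PBMC viability measured as Alamar Blue reduction fluorescence at 546/580 nm; fitted both ways against DMSO so a hit may be loss or gain of signal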;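 for AC50: PBMC superantigen activated with SEB plus TSST-1 one hour after compound addition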
Method in brief: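 Compound added to 75,000 PBMC/well for 1 h; SEB and TSST-1 then added at 20 ng/mL final each; 90 h incubation; Alamar Blue 6 h; read 546/580 nm ex/em. Activity fitted bidirectionally relative to DMSO baseline.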

[12] = read-out: Interleukin-8 (IL8), CXCL8 (gene 3576); experiment: BSK_SAg_IL8: BioMAP Diversity Plus: SAg Assay for Interleukin-8 (IL8) Biomarker Activity (AID 2283094); conditions: primary human HUVEC with PBMC; actives raise or lower the signal
Method in brief: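 Human umbilical vein endothelial cells co-cultured with peripheral blood mononuclear cells; IL-8 measured by ELISA 24 h after chemical dosing. Bidirectional concentration-response fitting used DMSO as negative control and activity baseline.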

[13] = BSK_SAg_Proliferation: Cell Proliferation Assessment in the BioMAP Diversity Plus: SAg Assay (AID 2283095); conditions: primary human HUVEC with PBMC;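 note: relative cell number as total protein by SRB absorbance in sub-confluent culture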
Method in brief: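 Human umbilical vein endothelial cells co-cultured with peripheral blood mononuclear cells; total protein measured by sulforhodamine B staining (0.1% SRB after 10% TCA fixation), absorbance at 560 nm, at 96 h. Bidirectional fit against DMSO baseline.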

[14] = BSK_SAg_SRB: Viability Assessment in the BioMAP Diversity Plus: SAg Assay (AID 2283096); conditions: primary human HUVEC with PBMC;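 note: cells read one day after compound addition; hits may be either gain or loss of signal compared with DMSO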
Method in brief: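 Total protein by sulforhodamine B staining, 24 h after dosing, in HUVEC–PBMC co-culture; DMSO-referenced bidirectional fitting.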

[15] = biological target: human CYP19A1, CYP19A1 (gene 1588) (UniProt P11511); experiment: NVS_ADME_hCYP19A1: NovaScreen (NVS) CYP450-related Enzyme Activity (ADME) Assay for human CYP19A1 (AID 2283098; active = hit-call score of the fitted dose curve at least 0.9, where 1 is the maximum;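 note: potency for inhibitors seen as loss of fluorescent enzyme signal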)
Sequence of human CYP19A1, CYP19A1 (gene 1588) (P11511 whole entry, looked up): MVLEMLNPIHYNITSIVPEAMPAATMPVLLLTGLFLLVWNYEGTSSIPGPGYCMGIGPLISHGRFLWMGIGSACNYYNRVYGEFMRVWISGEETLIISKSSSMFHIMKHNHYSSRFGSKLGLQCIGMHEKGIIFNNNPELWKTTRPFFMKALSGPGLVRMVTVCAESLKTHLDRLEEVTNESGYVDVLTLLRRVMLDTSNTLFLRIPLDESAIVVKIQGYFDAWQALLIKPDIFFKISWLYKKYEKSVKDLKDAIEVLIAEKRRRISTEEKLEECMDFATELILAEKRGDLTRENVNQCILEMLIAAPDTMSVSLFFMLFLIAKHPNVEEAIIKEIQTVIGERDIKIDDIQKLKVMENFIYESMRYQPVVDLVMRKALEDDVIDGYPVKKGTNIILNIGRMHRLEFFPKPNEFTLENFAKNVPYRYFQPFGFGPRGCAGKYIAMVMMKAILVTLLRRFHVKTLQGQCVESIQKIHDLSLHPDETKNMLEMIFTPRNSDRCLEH
Method in brief: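 Biochem, cell-free; recombinant enzyme + specific substrate; fluorescence intensity at 0.5 h post-dose; 10 uM duplicate primary, conc. series for actives; acetonitrile = negative control/baseline; positive and negative controls on every plate.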

[16] = biological target: human CYP2A6, CYP2A6 (gene 1548) (UniProt P11509); experiment: NVS_ADME_hCYP2A6: NovaScreen (NVS) CYP450-related Enzyme Activity (ADME) Assay for human CYP2A6 (AID 2283099; active = hit-call score of the fitted dose curve at least 0.9, where 1 is the maximum)
Sequence of human CYP2A6, CYP2A6 (gene 1548) (P11509 whole entry, looked up): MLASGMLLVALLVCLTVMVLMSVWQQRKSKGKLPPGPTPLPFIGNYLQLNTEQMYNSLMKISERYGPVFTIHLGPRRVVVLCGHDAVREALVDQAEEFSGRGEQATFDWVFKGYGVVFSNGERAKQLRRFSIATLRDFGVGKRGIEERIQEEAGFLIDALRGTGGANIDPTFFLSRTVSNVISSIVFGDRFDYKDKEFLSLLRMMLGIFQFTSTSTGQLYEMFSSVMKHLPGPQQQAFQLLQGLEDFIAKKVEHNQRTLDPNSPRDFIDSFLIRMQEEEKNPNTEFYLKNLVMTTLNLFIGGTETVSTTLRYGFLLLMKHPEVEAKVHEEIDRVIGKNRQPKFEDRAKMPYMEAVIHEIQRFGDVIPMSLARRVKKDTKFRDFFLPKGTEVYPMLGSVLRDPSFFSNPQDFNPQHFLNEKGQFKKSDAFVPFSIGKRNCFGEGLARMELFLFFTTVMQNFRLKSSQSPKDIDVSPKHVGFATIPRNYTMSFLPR
Method in brief: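 Cell-free fluorescence readout of recombinant human CYP2A6 expressed in insect cells, read 0.5 h after dosing; loss of signal versus acetonitrile negative control. Primary screen in duplicate at 10 uM; actives re-run in concentration-response up to 20 uM.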

[17] = biological target: human CYP1A1, CYP1A1 (gene 1543) (UniProt P04798); experiment: NVS_ADME_hCYP1A1: NovaScreen (NVS) CYP450-related Enzyme Activity (ADME) Assay for human CYP1A1 (AID 2283100; active = hit-call score of the fitted dose curve at least 0.9, where 1 is the maximum)
Sequence of human CYP1A1, CYP1A1 (gene 1543) (P04798 whole entry, looked up): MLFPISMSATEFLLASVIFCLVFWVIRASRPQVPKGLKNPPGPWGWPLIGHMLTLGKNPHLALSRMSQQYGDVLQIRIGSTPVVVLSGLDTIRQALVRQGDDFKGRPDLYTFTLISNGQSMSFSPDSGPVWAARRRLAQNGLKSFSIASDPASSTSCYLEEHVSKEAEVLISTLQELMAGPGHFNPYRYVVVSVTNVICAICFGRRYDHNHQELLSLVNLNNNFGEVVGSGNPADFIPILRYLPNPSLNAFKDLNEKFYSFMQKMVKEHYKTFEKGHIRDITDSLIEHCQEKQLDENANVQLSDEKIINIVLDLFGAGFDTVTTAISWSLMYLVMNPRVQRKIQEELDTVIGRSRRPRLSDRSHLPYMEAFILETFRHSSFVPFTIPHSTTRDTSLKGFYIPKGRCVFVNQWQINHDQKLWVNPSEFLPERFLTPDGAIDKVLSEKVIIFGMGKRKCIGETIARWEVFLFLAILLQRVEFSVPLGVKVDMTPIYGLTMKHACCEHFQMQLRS
Method in brief: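 Cell-free fluorescence assay of recombinant human CYP1A1 activity with a specific substrate, read 1 h after dosing. Compounds were screened in duplicate at 10 uM, then hits tested in concentration-response up to 20 uM; acetonitrile served as baseline.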

Sequence of E-selectin (Homo sapiens) (P16581 whole entry, looked up): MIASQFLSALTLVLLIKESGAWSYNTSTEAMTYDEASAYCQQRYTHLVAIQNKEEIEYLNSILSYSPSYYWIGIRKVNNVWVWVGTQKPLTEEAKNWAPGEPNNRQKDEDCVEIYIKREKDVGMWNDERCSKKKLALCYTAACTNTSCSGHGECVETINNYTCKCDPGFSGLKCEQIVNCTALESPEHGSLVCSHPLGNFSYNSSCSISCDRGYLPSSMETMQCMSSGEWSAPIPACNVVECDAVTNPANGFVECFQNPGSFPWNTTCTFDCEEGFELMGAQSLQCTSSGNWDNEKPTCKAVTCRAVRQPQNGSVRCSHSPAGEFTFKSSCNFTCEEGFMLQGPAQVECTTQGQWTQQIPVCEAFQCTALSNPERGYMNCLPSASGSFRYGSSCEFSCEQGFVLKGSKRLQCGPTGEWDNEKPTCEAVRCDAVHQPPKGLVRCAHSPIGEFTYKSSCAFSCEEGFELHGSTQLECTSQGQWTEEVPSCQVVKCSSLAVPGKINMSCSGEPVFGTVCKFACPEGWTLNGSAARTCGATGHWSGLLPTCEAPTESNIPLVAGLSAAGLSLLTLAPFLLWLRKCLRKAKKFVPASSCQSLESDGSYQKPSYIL
Sequence of Tumor necrosis factor (Homo sapiens) (P01375 whole entry, looked up): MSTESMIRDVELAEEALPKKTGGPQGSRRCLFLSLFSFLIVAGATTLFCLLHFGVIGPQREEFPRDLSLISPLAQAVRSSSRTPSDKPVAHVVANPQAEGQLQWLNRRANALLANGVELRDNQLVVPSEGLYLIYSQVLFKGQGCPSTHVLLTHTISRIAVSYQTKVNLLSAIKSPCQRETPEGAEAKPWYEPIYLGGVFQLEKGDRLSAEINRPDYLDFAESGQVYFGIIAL

SMILES: Oc1cc(Cl)ccc1Oc1ccc(Cl)cc1Cl
- AC50 [1]: 14.3 µM (active) and 14.6 µM (active) and 29 µM (active)
- AC50 [2]: 19.9 µM (active) [middle of 4 runs]
- AC50 [3]: 6.07 µM (active) [middle of 4 runs]
- AC50 [4]: 18.7 µM (active) [middle of 4 runs]
- AC50 [5]: 28.1 µM (active) and 14.7 µM (active) and 30.3 µM (active)
- AC50 [6]: 31.2 µM (active) [middle of 4 runs]
- AC50 [7]: 25.8 µM (active) [middle of 4 runs]
- AC50 (CD38, CD38 (gene 952)): 12.4 µM (active) [middle of 4 runs]
- AC50 (CD40, CD40 (gene 958)): 12.9 µM (active) [middle of 4 runs]
- AC50 (CD69, CD69 (gene 969)): 13.5 µM (active) and 14.7 µM (active) and 14.4 µM (active)
- AC50 [8]: 12.5 µM (active) [middle of 4 runs]
- AC50 [9]: 12.7 µM (active) [middle of 4 runs]
- AC50 [10]: 15.8 µM (active) [middle of 4 runs]
- AC50 [11]: 13.8 µM (active) [middle of 4 runs]
- AC50 [12]: 12.8 µM (active) [middle of 4 runs]
- AC50 [13]: 8.46 µM (active) and 8.15 µM (active) and 6.76 µM (active)
- AC50 [14]: 15.3 µM (active) and 22.3 µM (active) and 14.9 µM (active)

SMILES: CC(C)OC(=O)Nc1cccc(Cl)c1
- outcome [1]: inactive
- outcome [2]: inactive
- AC50 [3]: 6.13 µM (active)
- outcome [4]: inactive
- outcome [5]: inactive
- outcome [6]: inactive
- outcome [7]: inactive
- outcome (CD38, CD38 (gene 952)): inactive
- outcome (CD40, CD40 (gene 958)): inactive
- outcome (CD69, CD69 (gene 969)): inactive
- outcome [8]: inactive
- outcome [9]: inactive
- outcome [10]: inactive
- outcome [11]: inactive
- outcome [12]: inactive
- outcome [13]: inactive
- AC50 [14]: 1.76 µM (active)

SMILES: COP(=S)(OC)Oc1ccc(SC)c(C)c1
- outcome [1]: inactive
- outcome [2]: inactive
- AC50 [3]: 30.1 µM (active)
- AC50 [4]: 15.9 µM (active)
- outcome [5]: inactive
- outcome [6]: inactive
- outcome [7]: inactive
- outcome (CD38, CD38 (gene 952)): inactive
- outcome (CD40, CD40 (gene 958)): inactive
- outcome (CD69, CD69 (gene 969)): inactive
- outcome [8]: inactive
- AC50 [9]: 33.6 µM (active)
- outcome [10]: inactive
- outcome [11]: inactive
- outcome [12]: inactive
- outcome [13]: inactive
- outcome [14]: inactive

SMILES: CCN(CC)C(=O)SCc1ccc(Cl)cc1
- outcome [1]: inactive
- outcome [2]: inactive
- AC50 [3]: 7.03 µM (active)
- outcome [4]: inactive
- outcome [5]: inactive
- outcome [6]: inactive
- outcome [7]: inactive
- outcome (CD38, CD38 (gene 952)): inactive
- outcome (CD40, CD40 (gene 958)): inactive
- outcome (CD69, CD69 (gene 969)): inactive
- outcome [8]: inactive
- outcome [9]: inactive
- outcome [10]: inactive
- outcome [11]: inactive
- outcome [12]: inactive
- outcome [13]: inactive
- outcome [14]: inactive

SMILES: CC(C)(C)C(O)C(Oc1ccc(Cl)cc1)n1cncn1 (configuration not stated)
- outcome [1]: inactive
- outcome [2]: inactive
- AC50 [3]: 3.1 µM (active)
- outcome [3]: inactive
- AC50 [4]: 20 µM (active)
- outcome [4]: inactive
- outcome [5]: inactive
- outcome [6]: inactive
- outcome [7]: inactive
- AC50 (CD38, CD38 (gene 952)): 4.99 µM (active)
- outcome (CD38, CD38 (gene 952)): inactive
- AC50 (CD40, CD40 (gene 958)): 8.99 µM (active)
- outcome (CD40, CD40 (gene 958)): inactive
- outcome (CD69, CD69 (gene 969)): inactive
- outcome [8]: inactive
- AC50 [9]: 12.9 µM (active)
- outcome [9]: inactive
- outcome [10]: inactive
- AC50 [11]: 3.38 µM (active)
- outcome [11]: inactive
- AC50 [12]: 10.6 µM (active)
- outcome [12]: inactive
- AC50 [13]: 15 µM (active)
- outcome [13]: inactive
- outcome [14]: inactive
- AC50 [15]: 7.34 µM (active) and 2.41 µM (active)
- outcome [16]: inactive
- AC50 [17]: 7.11 µM (active)
- outcome [17]: inactive

— PubChem BioAssay (EPA / NIEHS)
